Measurements from the supplement of paper PMC10849652.
About 8,800 targets were measured; listed, in parts, are those with a hit and a random draw of the rest. About 0.5% of all pairs of compound and target were hits.

Legend:
Test in all cases: log2 fold change, soluble protein after heating vs DMSO (PISA); higher = thermal stabilisation; K562 lysate, 10 uM; active = over 0.2 and 3.5 SD of the protein, either way, in both replicates (recomputed)
[1] = compound: C=CC(=O)N1CCC[C@@H](n2nc(-c3ccc(Oc4ccccc4)cc3)c3c(N)ncnc32)C1 [ibrutinib]
Method in brief: (§1)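 Soluble protein was defined as the supernatant remaining after 21,000xg for 90 min, following pooling of heated aliquots and adjustment to 0.5% NP-40 at 4°C. Before that, crude K562 extract at 1 mg/mL protein in PBS pH 7.4 with 1 mM MgCl2 was treated with 10 μM compound for 30 min and heated for 3 min across 48°C-58°C. Quantification used TMTpro 16plex LC-MS/MS with channel sums equalised, and values are log-two fold changes in thermal stability relative to solvent controls from duplicates.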

[2] = compound: CC(=O)c1cnc2ccc(-c3cc(Cl)c(O)c(Cl)c3)nc2c1N[C@H]1CC[C@H](CN(C)C)CC1
Method in brief: as §1

[3] = compound: CC(C)(C)Cn1c(N)nc2ccc(-c3[nH]c(C(C)(C)C)nc3-c3ccc(F)cc3)nc21 [ralimetinib]
Method in brief: as §1

[4] = compound: CC(C)(O)CC(=O)NCCn1ccc2ncnc(Nc3ccc(Oc4cccc(C(F)(F)F)c4)c(Cl)c3)c21
Method in brief: as §1

[5] = compound: CC(C)C1=C2N=C(C=C(N2N=C1)NCC3=CC=CC=C3)NCCCCCCN
Method in brief: as §1

[6] = compound: CC1=C(C(CC(=O)N1)C2=CC=C(C=C2)C(F)(F)F)C(=O)NC3=C(C=C4C(=C3)C=NN4)F
Method in brief: as §1

[7] = compound: CC1=C(C2=C(C=C1)C(=O)C3=CC=CC=C3N2CCCN)C
Method in brief: as §1

[8] = compound: CC1=C(C=C(C=C1)NC(=O)C2=CC(=CC=C2)C(C)(C)C#N)NC3=CC4=C(C=C3)N=CN(C4=O)C
Method in brief: as §1

[9] = compound: CC1=C(C=C(C=C1)NC(=O)C2=CC(=CC=C2)N(C)C)NC(=O)C3=CC=C(C=C3)O
Method in brief: as §1

[10] = compound: CC1=CC=C(C=C1)SC2=C3C=C(SC3=CN=C2)C(=O)N
Method in brief: as §1

Measured: log2 fold change

ASNS (UniProt P08243)
Sequence of UniProt P08243 (P08243 whole entry, looked up): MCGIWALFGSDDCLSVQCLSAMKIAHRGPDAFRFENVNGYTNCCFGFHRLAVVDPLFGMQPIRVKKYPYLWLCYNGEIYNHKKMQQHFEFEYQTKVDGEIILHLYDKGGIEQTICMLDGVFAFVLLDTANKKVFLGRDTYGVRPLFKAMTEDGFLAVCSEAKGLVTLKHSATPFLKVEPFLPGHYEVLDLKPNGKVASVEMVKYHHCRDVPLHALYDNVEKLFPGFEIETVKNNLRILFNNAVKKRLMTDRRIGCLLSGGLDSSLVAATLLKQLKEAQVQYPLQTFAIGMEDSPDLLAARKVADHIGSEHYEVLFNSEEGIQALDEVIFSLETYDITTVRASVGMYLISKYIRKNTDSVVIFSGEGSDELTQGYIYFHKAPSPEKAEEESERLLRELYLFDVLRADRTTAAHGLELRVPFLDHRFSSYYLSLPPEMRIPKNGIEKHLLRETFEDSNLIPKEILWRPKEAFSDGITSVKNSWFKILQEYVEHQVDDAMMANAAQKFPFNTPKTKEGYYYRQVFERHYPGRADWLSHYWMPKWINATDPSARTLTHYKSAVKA
inactive: [1] 0.012 | [2] 0.015 | [3] -0.014 | [4] 0.012 | [5] 0.052 | [6] -0.017 | [7] 0.04 | [8] 0.016 | [9] 0.014 | [10] 0.047

ARL15 (UniProt Q9NXU5)
Sequence of UniProt Q9NXU5 (Q9NXU5 whole entry, looked up): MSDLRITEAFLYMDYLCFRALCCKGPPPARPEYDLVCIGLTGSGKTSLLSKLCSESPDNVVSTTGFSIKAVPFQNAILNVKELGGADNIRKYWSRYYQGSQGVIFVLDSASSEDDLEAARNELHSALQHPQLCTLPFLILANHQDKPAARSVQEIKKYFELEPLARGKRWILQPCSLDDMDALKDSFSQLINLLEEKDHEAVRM
inactive: [1] -0.015 | [2] 0.048 | [3] -0.012 | [4] -0.05 | [5] 0.015 | [6] 0.005 | [7] 0.005 | [8] 0.001 | [9] 0.033 | [10] -0.005

AIMP1 isoform 2 (UniProt Q12904)
Sequence of UniProt Q12904 (Q12904 whole entry, looked up): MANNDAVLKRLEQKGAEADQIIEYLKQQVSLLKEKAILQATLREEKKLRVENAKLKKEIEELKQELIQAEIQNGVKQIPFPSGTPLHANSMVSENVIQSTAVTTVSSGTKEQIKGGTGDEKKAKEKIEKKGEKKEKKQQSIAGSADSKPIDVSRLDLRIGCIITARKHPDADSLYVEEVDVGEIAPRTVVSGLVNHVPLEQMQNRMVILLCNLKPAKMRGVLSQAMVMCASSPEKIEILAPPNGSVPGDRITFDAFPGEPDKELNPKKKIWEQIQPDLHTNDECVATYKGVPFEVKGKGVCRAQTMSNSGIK
inactive: [1] 0.009 | [2] 0.012 | [3] 0.026 | [4] 0.018 | [5] 0.022 | [6] -0.026 | [7] 0.005 | [8] -0.014 | [9] -0.006 | [10] 0.006

ANP32E (UniProt Q9BTT0)
Sequence of UniProt Q9BTT0 (Q9BTT0 whole entry, looked up): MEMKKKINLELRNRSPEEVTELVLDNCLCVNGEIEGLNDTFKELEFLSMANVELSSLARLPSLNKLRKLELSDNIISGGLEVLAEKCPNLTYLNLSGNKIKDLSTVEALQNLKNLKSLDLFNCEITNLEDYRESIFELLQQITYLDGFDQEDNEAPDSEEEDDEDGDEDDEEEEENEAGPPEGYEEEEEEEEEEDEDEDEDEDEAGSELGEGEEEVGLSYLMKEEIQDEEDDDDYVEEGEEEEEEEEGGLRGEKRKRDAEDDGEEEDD
inactive: [1] 0.03 | [2] -0.009 | [3] -0.015 | [4] 0.001 | [5] 0.022 | [6] -0.051 | [7] -0.072 | [8] 0.011 | [9] -0.065 | [10] 0.063

AMMECR1 (UniProt Q9Y4X0)
Sequence of UniProt Q9Y4X0 (Q9Y4X0 whole entry, looked up): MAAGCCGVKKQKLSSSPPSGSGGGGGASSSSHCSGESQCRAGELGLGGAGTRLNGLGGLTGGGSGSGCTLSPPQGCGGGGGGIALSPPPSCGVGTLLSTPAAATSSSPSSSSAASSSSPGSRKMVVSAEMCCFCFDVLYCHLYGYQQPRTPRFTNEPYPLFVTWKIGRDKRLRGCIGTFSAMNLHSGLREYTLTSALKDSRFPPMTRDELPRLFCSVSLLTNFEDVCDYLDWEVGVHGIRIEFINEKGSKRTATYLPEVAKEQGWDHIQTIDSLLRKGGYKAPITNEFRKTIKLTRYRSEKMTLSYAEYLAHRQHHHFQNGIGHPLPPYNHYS
inactive: [1] -0.021 | [2] -0.008 | [3] 0.006 | [4] -0.016 | [5] 0.014 | [6] 0.009 | [7] -0.01 | [8] -0.003 | [9] -0.027 | [10] -0.039

AKR1C3 (UniProt P42330)
inactive: [1] -0.033 | [2] 0.016 | [3] -0.028 | [4] -0.003 | [5] -0.039 | [6] 0.011 | [8] 0.02 | [9] -0.035 | [10] 0.001
active: [7] 0.247

ADRM1 (UniProt Q16186)
Sequence of UniProt Q16186 (Q16186 whole entry, looked up): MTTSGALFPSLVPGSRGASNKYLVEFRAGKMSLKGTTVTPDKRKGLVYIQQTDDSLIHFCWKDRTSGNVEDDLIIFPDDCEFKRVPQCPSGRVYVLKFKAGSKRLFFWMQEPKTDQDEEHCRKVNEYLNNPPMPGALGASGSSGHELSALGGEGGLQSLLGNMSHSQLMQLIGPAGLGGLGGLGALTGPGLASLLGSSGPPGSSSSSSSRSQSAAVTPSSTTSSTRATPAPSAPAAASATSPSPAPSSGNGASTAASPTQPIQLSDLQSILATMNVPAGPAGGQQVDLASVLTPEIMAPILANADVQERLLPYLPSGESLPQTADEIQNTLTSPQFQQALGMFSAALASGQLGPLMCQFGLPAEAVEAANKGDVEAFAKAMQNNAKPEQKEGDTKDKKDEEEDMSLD
inactive: [1] 0.005 | [2] -0.009 | [3] 0.027 | [4] -0.007 | [5] 0.026 | [6] -0.028 | [7] -0.011 | [8] 0.019 | [9] 0.012 | [10] -0.01

APAF1 (UniProt O14727)
inactive: [1] 0.027 | [2] 0.063 | [3] 0.031 | [4] -0.04 | [5] 0.009 | [6] 0.008 | [7] -0.005 | [8] 0.003 | [9] 0.002 | [10] 0.022

AFF1 isoform 2 (UniProt P51825)
inactive: [1] 0.136 | [2] -0.028 | [3] 0.078 | [4] -0.02 | [5] -0.001 | [6] 0.037 | [7] -0.047 | [8] 0.023 | [9] 0.02 | [10] -0.002

ARAF (UniProt P10398)
inactive: [1] 0.071 | [2] -0.012 | [3] 0.029 | [4] -0.01 | [5] 0.058 | [6] -0.007 | [7] 0.004 | [8] 0.004 | [9] 0.041 | [10] 0.003

ACACB (UniProt O00763)
inactive: [1] 0.051 | [2] 0.018 | [3] 0.069 | [4] 0.032 | [5] 0.014 | [6] -0.036 | [7] 0.015 | [8] 0.021 | [9] 0.052 | [10] 0.022

APEX1 (UniProt P27695)
Sequence of UniProt P27695 (P27695 whole entry, looked up): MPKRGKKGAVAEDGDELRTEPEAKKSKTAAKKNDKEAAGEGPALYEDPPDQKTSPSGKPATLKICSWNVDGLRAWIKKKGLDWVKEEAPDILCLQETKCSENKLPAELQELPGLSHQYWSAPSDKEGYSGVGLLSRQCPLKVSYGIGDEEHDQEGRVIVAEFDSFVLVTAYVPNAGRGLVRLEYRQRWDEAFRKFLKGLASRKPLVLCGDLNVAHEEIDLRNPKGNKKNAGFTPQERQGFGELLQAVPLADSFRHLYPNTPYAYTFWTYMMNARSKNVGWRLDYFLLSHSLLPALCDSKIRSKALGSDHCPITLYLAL
inactive: [1] 0.048 | [2] -0.001 | [3] -0.014 | [4] 0.026 | [5] 0.006 | [6] 0.001 | [7] -0.02 | [8] -0.011 | [9] 0.01 | [10] 0.019

ANXA11 (UniProt P50995)
inactive: [1] -0.005 | [2] -0.027 | [3] -0.002 | [4] 0.057 | [5] 0.034 | [6] -0.031 | [7] 0.023 | [8] -0.041 | [9] 0.01 | [10] 0

AMD1 (UniProt P17707)
Sequence of UniProt P17707 (P17707 whole entry, looked up): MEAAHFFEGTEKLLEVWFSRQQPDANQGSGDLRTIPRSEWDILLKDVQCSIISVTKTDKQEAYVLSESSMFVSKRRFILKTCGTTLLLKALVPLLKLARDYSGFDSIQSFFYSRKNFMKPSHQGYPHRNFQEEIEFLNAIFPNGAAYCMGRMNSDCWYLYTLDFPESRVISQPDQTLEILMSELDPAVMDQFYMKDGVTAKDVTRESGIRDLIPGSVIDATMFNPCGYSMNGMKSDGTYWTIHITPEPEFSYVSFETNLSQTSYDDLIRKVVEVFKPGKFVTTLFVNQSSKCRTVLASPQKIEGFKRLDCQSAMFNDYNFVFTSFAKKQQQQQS
inactive: [1] -0.031 | [3] -0.02 | [4] -0.013 | [5] -0.054 | [6] 0.019 | [7] -0.015 | [8] 0.155 | [9] -0.023 | [10] -0.119
active: [2] 0.464

ADD1 isoform 3 (UniProt P35611)
inactive: [1] -0.006 | [2] -0.009 | [3] 0 | [4] -0.01 | [5] -0.005 | [6] 0.007 | [7] -0.038 | [8] 0.005 | [9] -0.009 | [10] -0.019

AKR1B1 (UniProt P15121)
inactive: [1] 0.023 | [2] -0.015 | [3] 0.031 | [4] -0.029 | [5] -0.033 | [6] -0.013 | [7] 0.091 | [8] -0.038 | [9] 0.028 | [10] 0.004

ASPH (UniProt Q12797)
Sequence of UniProt Q12797 (Q12797 whole entry, looked up): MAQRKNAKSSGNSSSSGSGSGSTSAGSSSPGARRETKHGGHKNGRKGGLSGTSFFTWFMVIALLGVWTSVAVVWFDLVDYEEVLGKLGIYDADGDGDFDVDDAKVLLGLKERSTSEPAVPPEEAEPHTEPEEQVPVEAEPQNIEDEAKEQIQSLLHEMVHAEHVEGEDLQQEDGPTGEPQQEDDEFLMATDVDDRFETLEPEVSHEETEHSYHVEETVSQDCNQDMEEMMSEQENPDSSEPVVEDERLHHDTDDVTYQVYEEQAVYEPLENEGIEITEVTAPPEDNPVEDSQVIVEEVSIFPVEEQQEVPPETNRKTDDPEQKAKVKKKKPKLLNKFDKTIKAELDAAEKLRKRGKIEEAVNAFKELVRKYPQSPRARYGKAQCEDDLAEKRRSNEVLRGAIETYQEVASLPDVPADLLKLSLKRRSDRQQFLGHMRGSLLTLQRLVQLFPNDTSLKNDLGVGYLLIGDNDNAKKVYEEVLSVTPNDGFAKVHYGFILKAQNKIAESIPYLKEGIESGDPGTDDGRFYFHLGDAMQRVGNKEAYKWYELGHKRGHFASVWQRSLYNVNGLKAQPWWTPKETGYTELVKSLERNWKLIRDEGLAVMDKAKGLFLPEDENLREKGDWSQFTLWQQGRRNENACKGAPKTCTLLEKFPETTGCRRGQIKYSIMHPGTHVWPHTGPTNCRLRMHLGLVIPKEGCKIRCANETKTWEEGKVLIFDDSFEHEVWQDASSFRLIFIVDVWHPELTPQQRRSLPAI
inactive: [1] 0.015 | [2] -0.004 | [3] -0.006 | [4] -0.001 | [5] -0.028 | [6] 0.052 | [7] 0.076 | [8] -0.025 | [9] 0.025 | [10] 0

ANLN (UniProt Q9NQW6)
inactive: [1] 0.025 | [2] -0.027 | [3] 0.02 | [4] -0.001 | [5] -0.014 | [6] 0.02 | [7] -0.01 | [8] 0.026 | [9] 0.029 | [10] -0.04

ARGLU1 (UniProt Q9NWB6)
Sequence of UniProt Q9NWB6 (Q9NWB6 whole entry, looked up): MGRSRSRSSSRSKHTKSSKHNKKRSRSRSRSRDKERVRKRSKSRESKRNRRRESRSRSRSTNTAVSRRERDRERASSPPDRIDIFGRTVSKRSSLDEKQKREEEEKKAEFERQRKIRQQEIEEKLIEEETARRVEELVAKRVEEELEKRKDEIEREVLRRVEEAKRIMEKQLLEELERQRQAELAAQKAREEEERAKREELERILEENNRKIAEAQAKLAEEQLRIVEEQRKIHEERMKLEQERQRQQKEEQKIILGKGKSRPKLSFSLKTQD
inactive: [1] 0.027 | [2] -0.034 | [3] -0.027 | [4] 0.015 | [5] 0.005 | [6] -0.008 | [7] 0.026 | [8] -0.027 | [9] -0.022 | [10] 0.019

APOBEC3C (UniProt Q9NRW3)
Sequence of UniProt Q9NRW3 (Q9NRW3 whole entry, looked up): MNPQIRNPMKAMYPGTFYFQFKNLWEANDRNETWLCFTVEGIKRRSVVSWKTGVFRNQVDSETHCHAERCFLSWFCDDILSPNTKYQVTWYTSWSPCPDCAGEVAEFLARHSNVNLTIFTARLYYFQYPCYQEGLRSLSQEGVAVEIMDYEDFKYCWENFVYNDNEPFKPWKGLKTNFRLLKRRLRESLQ
inactive: [1] -0.024 | [2] -0.047 | [3] 0.005 | [4] -0.051 | [5] -0.01 | [6] 0 | [7] -0.025 | [8] 0.046 | [9] 0.019 | [10] -0.01

ABHD12 isoform 2 (UniProt Q8N2K0)
inactive: [1] -0.039 | [2] -0.03 | [3] 0.043 | [4] -0.014 | [5] 0.05 | [6] 0.052 | [7] 0.021 | [8] 0.022 | [9] -0.05 | [10] 0.033

ANXA2 isoform 2 (UniProt P07355)
inactive: [1] -0.013 | [2] 0.012 | [3] -0.009 | [4] 0.033 | [5] -0.01 | [6] 0.006 | [7] 0.048 | [8] -0.024 | [9] -0.01 | [10] 0.013

AGTPBP1 (UniProt Q9UPW5)
inactive: [1] -0.255 | [2] 0.001 | [3] 0.013 | [4] -0.058 | [5] 0.008 | [6] -0.026 | [7] 0.051 | [8] 0.077 | [9] 0.005 | [10] 0.012

ALDH2 (UniProt P05091)
inactive: [1] -0.001 | [2] 0.081 | [3] 0.002 | [4] -0.012 | [5] 0.199 | [6] -0.013 | [7] 0.014 | [8] -0.081 | [9] 0 | [10] 0.01

ANXA1 (UniProt P04083)
Sequence of UniProt P04083 (P04083 whole entry, looked up): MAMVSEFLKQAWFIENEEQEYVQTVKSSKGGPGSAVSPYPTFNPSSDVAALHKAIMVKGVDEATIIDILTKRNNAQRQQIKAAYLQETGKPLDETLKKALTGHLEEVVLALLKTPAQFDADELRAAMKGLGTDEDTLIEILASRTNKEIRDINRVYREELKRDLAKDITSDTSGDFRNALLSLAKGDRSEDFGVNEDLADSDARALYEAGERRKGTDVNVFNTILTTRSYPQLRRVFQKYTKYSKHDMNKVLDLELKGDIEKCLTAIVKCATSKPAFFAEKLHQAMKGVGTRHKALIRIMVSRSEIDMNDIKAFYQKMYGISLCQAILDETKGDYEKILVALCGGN
inactive: [1] -0.001 | [2] 0.007 | [3] -0.003 | [4] 0.007 | [5] 0.005 | [6] -0.01 | [7] 0.03 | [8] -0.024 | [9] 0.025 | [10] -0.003

ARAP1 (UniProt Q96P48)
inactive: [1] -0.01 | [2] 0.002 | [3] 0.016 | [4] 0.028 | [5] 0.003 | [6] 0.02 | [7] -0.01 | [8] 0.005 | [9] 0.057 | [10] 0.006

ABI1 isoform 9 (UniProt Q8IZP0)
Sequence of UniProt Q8IZP0 (Q8IZP0 whole entry, looked up): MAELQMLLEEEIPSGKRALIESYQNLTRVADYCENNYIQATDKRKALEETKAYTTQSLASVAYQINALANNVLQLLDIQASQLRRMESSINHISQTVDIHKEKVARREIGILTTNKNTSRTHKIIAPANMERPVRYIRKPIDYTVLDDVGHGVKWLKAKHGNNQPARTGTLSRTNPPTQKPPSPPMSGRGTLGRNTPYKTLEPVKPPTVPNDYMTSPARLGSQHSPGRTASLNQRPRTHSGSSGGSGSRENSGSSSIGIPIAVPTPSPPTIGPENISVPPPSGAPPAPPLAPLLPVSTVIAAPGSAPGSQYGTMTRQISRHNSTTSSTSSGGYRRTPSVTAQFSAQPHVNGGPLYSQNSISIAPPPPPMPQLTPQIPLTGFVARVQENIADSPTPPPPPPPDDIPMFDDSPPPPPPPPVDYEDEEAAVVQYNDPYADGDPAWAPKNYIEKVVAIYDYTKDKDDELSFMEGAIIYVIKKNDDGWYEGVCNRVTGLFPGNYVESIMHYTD
inactive: [1] 0.034 | [2] 0.023 | [3] -0.031 | [4] -0.005 | [5] 0.031 | [6] -0.02 | [7] -0.008 | [8] 0.024 | [9] -0.012 | [10] 0.003

AP3D1 isoform 5 (UniProt O14617)
inactive: [1] 0.033 | [2] -0.012 | [3] 0.028 | [4] -0.012 | [5] -0.007 | [6] -0.014 | [7] -0.024 | [8] 0.011 | [9] 0.01 | [10] 0.006

ACTG1 (UniProt I3L4N8)
active: [7] -0.677
inactive: [1] 0.191 | [2] 0.053 | [3] -0.019 | [4] 0.065 | [5] -0.184 | [6] 0.038 | [8] -0.181 | [9] -0.006 | [10] 0.033
